Sampled rows, rich in hits. Any-hit rate of the full collection: about 7.4%.
ELG1 genotox – qHTS screen for small molecules that induce genotoxicity in human embryonic kidney (HEK293T) cells expressing luciferase-tagged ELG1; HEK293T ELG1-luciferase reporter, luminescence, 16 h; 330,000 compounds, 1.3% hits; Potency, µM (series often up to 46 µM), for the others: at the top dose activity change, positive = activation, most hits filed as activators; note: % of control where 0% means no effect; nearly all actives have a fitted effect of over 60% in size
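DMSO vehicle served as control against compound-treated ELG1-luciferase HEK293T cells; exposure lasted 16 hr at 37 °C and 5% CO2, followed by ONE-Glo luminescence detection after 30 min.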
NPC1 promoter act – qHTS Assay for NPC1 Promoter Activators | Huh7 NPC1 promoter luciferase reporter, 24 h | Potency, µM (top dose mostly 9.22 µM), without a hit: top-dose activation, actives largely listed as activators | 320,000 compounds, 2.4% hits | AID 485313, 2010; note: % of control where 0% means no effect; nearly all actives have a fitted effect of over 60% in size
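Stably transfected Huh7 (NPC1 promoter→luciferase), 1500 cells/well in Opti-MEM + 10% FBS, 2 h settle, then compound 24 h at 37 °C. Luminescence after 10 min with Amplite reagent.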
FLuc counter – qHTS profiling assay for firefly luciferase inhibitor/activator using purifed enzyme and Km concentrations of substrates (counterscreen for miR-21 project) | Potency, µM (doses to about 57.5 µM), for inactives: at the highest dose activity change, negative = inhibition, usual class: inhibitors | Luciferin 4-monooxygenase (Photinus pyralis), P08659 | purified FLuc, Km substrates, luminescence inhibition | AID 588342, 2011 | 360,000 compounds, 6.9% hits;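 note: plate controls were vehicle for no effect and reference inhibitor for full effect; nearly all actives have a fitted effect of over 55% in size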
Target sequence (P08659 whole entry, looked up): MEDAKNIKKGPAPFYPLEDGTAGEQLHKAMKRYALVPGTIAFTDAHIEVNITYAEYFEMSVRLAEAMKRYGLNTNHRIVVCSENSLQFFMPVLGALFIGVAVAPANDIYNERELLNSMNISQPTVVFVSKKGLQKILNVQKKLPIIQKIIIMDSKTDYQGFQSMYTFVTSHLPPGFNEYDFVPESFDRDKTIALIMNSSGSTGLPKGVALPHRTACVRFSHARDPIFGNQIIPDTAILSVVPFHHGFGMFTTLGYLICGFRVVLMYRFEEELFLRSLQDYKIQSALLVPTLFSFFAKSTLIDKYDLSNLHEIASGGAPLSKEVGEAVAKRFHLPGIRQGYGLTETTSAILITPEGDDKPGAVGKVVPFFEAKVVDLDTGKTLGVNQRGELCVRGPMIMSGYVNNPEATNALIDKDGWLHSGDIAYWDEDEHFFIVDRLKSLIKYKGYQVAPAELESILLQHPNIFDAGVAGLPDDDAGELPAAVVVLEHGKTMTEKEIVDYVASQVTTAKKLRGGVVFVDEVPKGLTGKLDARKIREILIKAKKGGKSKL
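Biochemical qHTS of compounds, final roughly 60 µM downward over six points, against 10 nM purified firefly luciferase using Km concentrations of substrates (10 uM D-luciferin, 10 uM ATP) in Tris acetate pH 7.5 buffer; luminescence output.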
p53 reactivation – qHTS assay for re-activators of p53 using a Luc reporter; H1299 p53-A138V BP100-luciferase reporter, luminescence, 24 h; Potency, µM (highest dose often 92.2 µM), without a hit: at the top dose activity change, positive = activation, most hits filed as activators; 320,000 compounds, 0.063% hits; AID 504706, 2011; note: % of control where 0% means no effect; nearly all actives have a fitted effect of over 45% in size
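H1299 (p53-null), stable ts p53-A138V + BP100-Luc; 1000 cells/well, Opti-MEM/10% FBS; cpd 4 pt, 1:5; 24 h, 37 deg C, 5% CO2; detection reagent 10 min RT; luminescence.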
SMN2 splice enh – qHTS Assay for Enhancers of SMN2 Splice Variant Expression. Potency, µM (titrated, usually from 46.1 µM), inactives show top-dose activity change, positive = activation, usual class: activators. HEK293 SMN2-luciferase splicing reporter, luminescence, 30-36 h. 210,000 compounds, 2.8% hits. AID 1458, 2008; note: % of control where 0% means no effect; nearly all actives have a fitted effect of over 55% in size
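HEK293 cells carry an SMN2 minigene-luciferase reporter in which exon 7 inclusion puts luciferase in frame. Cells were seeded at 2000 cells/well, attached for 10-12 hours, then exposed to compounds for 30-36 hours at 37C before ONE-Glo luminescence.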
Rab9 promoter act – qHTS Assay for Rab9 Promoter Activators | AID 485297, 2010 | Potency, µM (series often up to 9.22 µM), for the others: top-dose activation, negative = inhibition, most hits filed as activators | Huh7 Rab9 promoter-luciferase reporter, luminescence, 24 h | 320,000 compounds, 2.8% hits; note: % of control where 0% means no effect; nearly all actives have a fitted effect of over 60% in size
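Stable Rab9-luc Huh7, 1500 cells/well, 2 h settle; cmpd in DMSO, 24 h, 37 °C/5% CO2; luciferase reagent 10 min RT; luminescence.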
An asterisk follows results filed as active; ? = inconclusive; . = no result shown; [ ] = another dose, or the depositor's remark. Calls come from the whole dose curve; as a rule, active = well fitted curve in the direction sought with a large enough effect; inconclusive = small, poorly fitted or top-dose-only effect, or another doubt; inactive = no such curve, though single readings can be large; an effect the other way counts as inactive or inconclusive. Potency is the fitted concentration of half-maximal effect.

SMILES | ELG1 genotox | NPC1 promoter act | FLuc counter | p53 reactivation | SMN2 splice enh | Rab9 promoter act
COc1ccc(C(=O)c2sc(Nc3ccccc3)nc2C)cc1 | -0.4% | 1.1% | ? | 0.2% | . | -4.4%
CCOc1ccc(/C=C/C2=Cc3c(sc(NC(=O)CSc4n[nH]c(N)n4)c3C#N)C(C)(C)C2)cc1 | -15.5% | 10.7% | 9.53µM* | -13.2% | 2.8% | 0.7%
COc1cccc(C=Nc2ccc3c(c2)CCC3)c1O | 6.3% | -5.5% | 2.69µM* | 13.3% | . | -1.3%
Nc1nc(SCc2ccccc2)ns1 | 18.4µM* | 28.2% | ? | ? | 12.6µM* | ?
O=C(Nc1cccc(-c2cn3cccnc3n2)c1)c1cc(Br)ccc1Cl | . | . | -4.2% | . | . | .
CCOc1ccc(C(=S)N2CCCC2)cc1OC | -1.1% | -2.5% | 3.9% | -3.0% | -14.9% | -4.8%
COc1ccc(-c2cc(C(=O)Nc3ccccc3SC)no2)cc1OC | 10.2% | -2.2% | -0.4% | 2.5% | -22.6% | 0.0%
O=C(Nc1nc2ccccc2[nH]1)c1ccccc1[N+](=O)[O-] | 15.3% | ? | ? | 22.0% | 12.6µM* | 20.0%
CC(Cc1ccccc1)NC(=O)c1ccc([N+](=O)[O-])cc1 (stereo not given) | ? | 2.82µM* | 12µM* | ? | 14.1µM* | 1.78µM*
O=C(CSc1ncccc1-c1nc2ccccc2[nH]1)NC1CC1 | 2.9% | -0.4% | ? | 7.3% | 17.0% | -10.7%
COc1cc(OC)cc(C(=O)Nc2ccc(NC(=O)c3ccco3)c(C)c2)c1 | ? | 19.8% | 12µM* | 9.4% | . | 15.4%
COc1ccc(-c2nc3c(c4c2C[C@H](c2ccccc2)OC4)CN(C(=O)c2cc(I)ccc2F)CC3)c(C)c1 | . | . | . | . | -10.6%[9.22 µM] | .
CCc1nc(C(N)=O)c2[nH]c(=O)n(-c3ccccc3F)c2n1 | 0.4%[9.26 µM] | -1.2% | 4.3% | 13.5% | . | -1.4%
COc1ccc(CCNC(=O)Cn2c(=O)cc(C(F)(F)F)c3c(C)nn(C)c32)cc1OC | . | . | -8.1% | . | . | .
CCOC(=O)c1ccc(Nc2ncnc3ccccc23)cc1 | -3.4% | 22.8% | ? | 0.9% | -26.9% | ?
COc1ccc(/C=C2\N=C(C)OC2=O)cc1OC(C)=O | -0.1% | 0.0% | 0.2% | 2.2% | . | -4.4%[1.84 µM]
CC(=O)N(C)c1ccc(NC(=O)Nc2ccc(C)cc2)cc1 | ? | 29.3% | 23.9µM* | -2.5% | ? | ?
C/C(=N\NC(=O)c1c(Br)c(C)nn1C)c1cccc(NC(=O)c2ccccc2C)c1 | 0.7% | 1.5% | 12µM* | 0.4% | -2.7% | -4.7%
O=C(Nc1nc2ccccc2[nH]1)c1ccc(Cl)c([N+](=O)[O-])c1 | ? | -2.6% | ? | 4.0% | 12.6µM* | -1.5%
Brc1ccc(-c2csc(/N=C/N3CCOCC3)n2)cc1 | 18.4µM* | ? | 15.1µM* | 7.1% | 8.7% | ?
O=C(O)c1cc(NN=C2c3ccccc3-c3ccccc32)ccc1Cl | 1.1% | -2.5% | ? | 17.0% | . | 0.5%
Cc1ccc(Sc2nnc(-c3ccccc3)cc2C#N)cc1 | -2.4% | -3.0% | 9.5% | 4.0% | -14.3% | -1.8%

Bioassay records: PubChem, National Center for Advancing Translational Sciences (NCATS)
